# Measured values from the supplement of paper PMC8726507.
# Unmarked numbers belong to inactive results.
# System: Plasmodium falciparum NF54-HGL (transmission to Anopheles stephensi)
# Experiment: percentage of barcode signal found in uninfected mosquitoes (transmission-blocking activity); higher = stronger blocking of transmission to mosquito, active = 80 or more
# Conditions: gametocyte preincubation time 24 h, readout time post-feed 8 days
# Protocol: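 The mixture was fed to Anopheles stephensi in 96-well plates as blood meals tagged with DNA-barcoded Asaia bacteria. Eight days later, mosquitoes were classed infected or uninfected by luminescence (mean + 5 SD of unfed controls). Barcodes were quantified by Luminex MagPlex-TAG in the pooled uninfected and infected Asaia cultures, background-corrected, and the score is % of barcode signal in uninfected mosquitoes = 100*Iu/(Iu+Ii).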
SMILES,percentage of barcode signal found in uninfected mosquitoes (10 µM),percentage of barcode signal found in uninfected mosquitoes (20 µM)
COCC(C)NC(=O)CSc1ncnc2sc(-c3ccccc3)cc12 (stereo not given),47.4%,–
FC(F)(F)c1ccc(N(c2cccnc2)C2CCN(c3ccc(C(F)(F)F)cn3)CC2)cc1,–,27.4%
O=C(NCCc1ccccc1)c1cc(-c2cccnc2)cnc1NCC1CC1,–,2.28%
NCC(c1cccs1)S(=O)(=O)c1ccccc1 (stereo not given),–,17.5%
CN(C(=O)c1cc2c(-c3cncnc3)cccc2[nH]1)c1ccccc1,66.4%,–
CC1COC2(CCN(c3nc(=O)c4cc(C(F)(F)F)cc([N+](=O)[O-])c4s3)CC2)O1 (stereo not given),26.7%,–
C[C@H](c1ccc2c(c1)CCCC2)N(C)c1ncc2c(N)nc(N)nc2n1,–,0.379%
Cc1ccc(S(=O)(=O)N2CCN(C(=O)c3cc(-c4ccccc4)[nH]n3)CC2)cc1,69.8%,–
CCNC(=O)C(C)Nc1nc(-c2cccnc2)nc2sc(C)c(C)c12 (stereo not given),–,11.5%
COC(=O)c1ccc(F)cc1NS(=O)(=O)c1cccc(-c2cnn(Cc3ccccc3)c2)c1,31.1%,–
Clc1cccc(C(c2ccc(CN3CCNCC3)cc2)n2ccnc2)c1 (stereo not given),89.4% (active),–
CN1CCN(S(=O)(=O)c2ccc(-c3ccc4c(Nc5ccc6nn[nH]c6c5)ccnc4c3)cc2)CC1,–,3.18%
CCc1nc2ccc(C(=O)NCc3ccc4c(c3)OCO4)cn2c1N(C)Cc1cccs1,22.1%,–
COc1ccc(-c2cnc3ccc(N4CCCC4)nn23)cc1OC,75.3%,–
CCCCS(=O)(=O)Nc1ccc2cnn(C)c2c1,–,4.19%
